We go through 40 molecules from PubChem BioAssay (EPA / NIEHS).

Calls of active or inactive are those of the source. The calls were made as follows: active = hit-call score of the fitted dose curve at least 0.9, where 1 is the maximum; inactive = score below 0.9.

A short description of the experiment: ATG_E_Box_CIS: Attagene CIS-FACTORIAL HepG2 Assay for human Enhancer Box (E-box) (AID 2282936). The settings on record: HepG2 E-box cis-reporter transcription, actives raise or lower the signal. On the procedure: ATG_CIS is a cell-based, multiplexed-readout assay that uses HepG2, a human liver cell line, with measurements taken at 24 hours after chemical dosing in a 24-well plate.ATG_E_Box_CIS is one of 52 assay component(s) measured or calculated from the ATG_CIS assay. It is designed to make measurements of mRNA induction, a form of inducible reporter, as detected with fluorescence intensity signals by Reverse transcription polymerase chain reaction (RT-PCR) and Capillary electrophoresis technology.Data from the assay component ATG_E_Box_CIS was analyzed into 1 assay endpoint. This assay endpoint, ATG_E_Box_CIS, was analyzed with bidirectional fitting relative to DMSO as the negative control and baseline of activity. Using a type of inducible reporter, measures of mRNA for gain or loss-of-signal activity can be used to understand the reporter gene at the transcription factor-level as they relate to the gene USF1. Furthermore, this assay endpoint can be referred to as a primary readout, because this assay has produced multiple assay endpoints where this one serves a reporter gene function. To generalize the intended target to other relatable targets, this assay endpoint is annotated to the dna binding intended target family, where the subfamily is basic helix-loop-helix protein.
Human liver HepG2 cells are transiently transfected with multiple reporter transcription units (MRTUs) in 6-well plates using FuGene 6 reagent (Roche; 3 ml FuGene/1 mg DNA). The MRTU constructs are regulated by a cis-regulating element (promoter). […] A major difference between the CIS and TRANS system is that in CIS activities of endogenous TFs are measured, whereas the TRANS assay evaluates changes in activities of exogenous, chimeric NR-Gal4 proteins. […] At the end of 24 hour incubation, total RNA was isolated using TriZol reagent (Invitrogen). The isolated RNA is then reverse-transcribed using oligo(dT) primer and Mo-MLV reverse transcriptase (Invitrogen) with DNAse I (Ambion) treatment for 30 min. The one-tenth of the produced cDNA was amplified by PCR using Taq DNA polymerase (Invitrogen) and two reporter sequence-specific primers. The PCR products were fluorescently labeled by primer extension with 6-arboxyfluorescein (6-FAM) 5'-labeled reporter sequence-specific primer (2 min at 95 C, 20 s at 68 C and 10 min at 72 C) and these products were digested with 5U of HpaI (New England Biolabs) for 2h at 37 C. The fragments were purified using Qiaquick PCR columns (Qiagen), analyzed on an ABI 3130xL genetic analyzer (Applied Biosystems) with peak positions identified by using a set of X-rhodamine (ROX)-labeled MapMarker1000 molecular weight standards (BioVentures). The raw capillary electrophoresis data was processed using Attagraph software (Attagene).
`O=C(O)C(Br)Br`: the outcome was inactive.
The same measure, in the same setting: as for `ClC1=C(Cl)[C@]2(Cl)[C@@H]3[C@@H](Cl)[C@H](Cl)C[C@@H]3[C@@]1(Cl)C2(Cl)Cl`, the entry is “inactive”; as for `C=Cc1cccc(CCl)c1`, “inactive”.
Usually AC50 stands for the midpoint of the concentration-response curve, whichever way the signal moves. In the case of `O=C(CCl)c1ccccc1`, the AC50 is 16.2 µM (active).
`COc1cc(OC)nc(Oc2cccc(Oc3nc(OC)cc(OC)n3)c2C(=O)O)n1`: the result was inactive.
The same measure, in the same setting: as for `CC1(C)C(=O)NC(=O)NC1=O`, the entry is “inactive”; as for `Cc1ccc(OP(=O)(Oc2ccc(C)cc2)Oc2ccc(C)cc2)cc1` (tested in a mixture with another compound), “inactive”.
On the same count and under the same terms, then `CSc1nc(N=[N+]=[N-])nc(NC(C)C)n1`, with “inactive”; and `O=S(=O)(c1ccccc1)c1ccccc1`, with “inactive”; and `CC1OC(C)OC(C)O1` (stereo not given), with “inactive”.
With `O=S(=O)(O)O`, the result was inactive.
For `O=C1C(Cl)=C(Cl)C(=O)C(Cl)=C1Cl`, the concentration at half-maximal activity (AC50) is 58.4 µM (active).
Consider `Nc1ccc(Cl)c(Cl)c1`, for which the result was inactive.
For `C=CC(=O)OCCO`, the result was inactive.
For the molecule `CCC(C)c1cc([N+](=O)[O-])cc([N+](=O)[O-])c1OC(=O)C=C(C)C` (stereo not given), the AC50 is 17.7 µM (active).
As for `CCC(=O)c1ccc(Cl)cc1`, the outcome was inactive.
As for `CCOC(=O)NC(=S)Nc1ccccc1NC(=S)NC(=O)OCC`, the outcome was inactive.
Same read-out and setting: as for `CC1CCC(=O)O1` (stereo not given), the entry is “inactive”; as for `CC(C)C(=O)Cl`, “inactive”.
On the same count and under the same terms, as for `O=C1Nc2ccc(Cl)cc2C(c2ccccc2)=NC1O` (stereo not given), the entry is “inactive”; as for `CNC(=O)Oc1cc(C)c(SC)c(C)c1`, “inactive”.
In the case of `CCCCCc1cc(O)cc(O)c1`, the concentration at half-maximal activity (AC50) is 36.9 µM (active).
Consider `CCCCOP(=O)(O)OCCCC`, for which the result was inactive.
For `CCCCNP(N)(N)=S`, the outcome was inactive.
In the case of `O=[N+]([O-])C=Cc1ccccc1`, the AC50 is 25.5 µM (active).
With `C=CCc1ccc(OC(=O)Cc2ccccc2)c(OC)c1`, the result was inactive.
The same measure, in the same setting: as for `O=c1[nH]c(Cl)c(Cl)cc1Cl`, the entry is “inactive”; as for `CC(C)c1ccc(O)cc1`, “inactive”.
Still for that read-out and setting: as for `Nc1ccc(-c2ccc(N)c(N)c2)cc1N`, the entry is “inactive”; as for `Oc1ccc(Cl)cc1`, “inactive”; as for `O=C1C=CC(=O)C=C1`, “inactive”.
As to `BrCBr`, the outcome was inactive.
The same measure, in the same setting: as for `CN(C)C(=O)C(c1ccccc1)c1ccccc1`, the entry is “inactive”; as for `COC(=O)COc1ccc(Cl)cc1Cl`, “inactive”.
Still for that read-out and setting: then `COC(=O)c1ccccc1S(=O)(=O)NC(=O)Nc1nc(C)cc(C)n1`, with “inactive”.
Still for that read-out and setting: then `CCCCCCCCCCCC#N`, with “inactive”.
Regarding `Nc1ccccc1C(=O)Oc1ccc2ccccc2c1`, the result was inactive.
Regarding `O=S(=O)(O)OOS(=O)(=O)O`, the outcome was inactive.
As to `CC(C)(C)C(=O)CCl`, the concentration at half-maximal activity (AC50) is 45.2 µM (active).
The same measure, in the same setting: then `c1cc(OCC2CO2)ccc1Cc1ccc(OCC2CO2)cc1` (stereo not given), with 53.2 µM (active).
